# High-throughput results (PubChem BioAssay)
# HT1080 IDH1KD tx: toxicity to HT-1080 IDH1 knockdown cells (counter line). HT-1080 IDH1 knockdown viability, ATP luminescence, 48 h. Potency, µM (series often up to 46.1 µM), for the others: at the highest dose activity, negative = toxicity, hits mostly cytotoxic. actives 2% (n = 360,000);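 also: 0% = DMSO wells and -100% = cell-free medium wells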
#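 In this qHTS, HT-1080 cells depleted of IDH1 are exposed for 48 h at 37 °C to compound titrations. Toxicity is scored from CellTiter-Glo luminescence, with DMSO as full viability and medium alone as none.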
# S2 tox: reduces viability in counter-screen for ATXN expression inhibitors. S2 cells (HEK-293 line with an ATXN2-luciferase reporter) viability, CellTiter-Fluor protease fluorescence, 24 h. Potency, µM (titrated, usually from 56.7 µM), hits mostly cytotoxic. actives 0.49% (n = 400,000); also: nearly all actives have a fitted effect of over 40% in size
# KB-V1 MDR tox: kills drug-selected multidrug resistant KB-V1 cells | KB-V1 MDR cells viability, CellTiter-Glo, 72 h | Potency, µM (top dose mostly 46.1 µM), most hits filed as cytotoxic | actives 3.4% (n = 400,000); also: % is scaled to controls: 0 for no effect and ±100 for the full control effect; nearly all actives have a fitted effect of over 60% in size
#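 Cytotoxicity toward P-gp-expressing KB-V1 cells was determined as loss of CellTiter-Glo luminescence after 72 h at 37 degrees C. Compounds were tested in quantitative HTS format across a concentration range, with curves fitted to normalized data.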
# KB-3-1 cytotox: KB-3-1 parental cell cytotoxicity; Potency, µM (doses to about 46.1 µM), most hits filed as cytotoxic; KB-3-1 viability, CellTiter-Glo ATP luminescence, 72 h; actives 1.4% (n = 400,000); also: % is scaled to controls: 0 for no effect and ±100 for the full control effect; nearly all actives have a fitted effect of over 60% in size
#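 KB-3-1 parental drug-naive adenocarcinoma cells in DMEM/10% FBS, incubated 72 h at 37 C with pin-transferred compounds across a concentration series. Viability by CellTiter-Glo luminescence; concentration-response curves fitted after normalization.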
# ATXN2 expr inh: reduces ATXN2 reporter expression in HEK-293 cells; HEK-293 ATXN2-luciferase reporter, luminescence, 24 h; actives 0.72% (n = 360,000); AID 1745845; Potency, µM (highest dose often 57 µM), for the others: at the highest dose activity change, negative = inhibition, usual class: inhibitors; also: % is scaled to controls: 0 for no effect and ±100 for the full control effect; nearly all actives have a fitted effect of over 55% in size
#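 qHTS (up to 57 uM final) was run with 24 h compound exposure of reporter cells at 37 °C. Each well was multiplexed: SteadyGlo luminescence measured ATXN2-luciferase expression after a fluorogenic Gly-Phe-AFC viability readout (25 uM final).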
# HT1080-NT tox: kills 2HG-producing HT-1080-NT fibrosarcoma cells; HT-1080-NT fibrosarcoma viability, CellTiter-Glo ATP luminescence, 48 h; Potency, µM (doses to about 46.1 µM), inactives show top-dose activity, negative = less viability, hits mostly cytotoxic; actives 1.6% (n = 360,000); AID 686970;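 also: NT is the 2HG producing partner of a matched IDH1 knockdown line; 0% = DMSO-treated cells and -100% = media-only wells without cells; nearly all actives have a fitted effect of over 55% in size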
#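 Compounds were tested in concentration-response format on HT-1080-NT cells for 48 hours at 37 degrees C. Cell viability came from CellTiter-Glo luminescence; curves were classified by r2, response magnitude and activity.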
# * hit, by the source's call; i = inactive; ? = inconclusive; · = not tested or not shown; ! = not confirmed by another sample; [ ] = dose if it differs, or a comment. Most compounds without a hit are left out; they make up all but 6.2% or so of the library. Calls follow the shape of the dose curve; as a rule, active = well fitted curve in the direction sought with a large enough effect; inconclusive = small, poorly fitted or top-dose-only effect, or another doubt; inactive = no such curve, though single readings can be large; an effect the other way counts as inactive or inconclusive. Potency is read from the fitted curve at half-maximal effect.
SMILES,HT1080 IDH1KD tx,S2 tox,KB-V1 MDR tox,KB-3-1 cytotox,ATXN2 expr inh,HT1080-NT tox
COc1cc(C(=O)NCCC(C)C)ccc1OCc1ccc(Cl)cc1Cl,-6%,i,15µM*,?,12%,-6%
CCOc1ccccc1C(=O)Nc1ccsc1C(=O)OC,?,?,7.3µM*,5.8µM*,-20%,?
CCCCCC1CCC(C(=O)NNC(=S)NCC)CC1 (stereo not given),3.2µM*,i,15µM*,?,-9%,6.3µM*
CCC(C)(C)NC(=O)C(c1ccccc1)N(Cc1cccnc1)C(=O)c1csnn1 (stereo not given),13%,?,13µM*,i,3%,6%
Cc1ccc2[nH]cc(C(=O)CN3CCN(c4ccccc4F)CC3)c2c1,-5%,?,10µM*,i,?,11%
COc1ccc(NC(=O)c2oc3ccccc3c2NC(=O)c2cc(=O)c3c(C)cc(C)cc3o2)cc1,·,i,i,i,-1%,·
O=C(NCCOc1ccccc1Cl)C(=O)c1c[nH]c2ccccc12,-21%,·,?,i,3%,-27%
COc1ccc(-c2cc(=O)c3c(OC)c(OC)c(OC)c(OC)c3o2)cc1OC,-22%,i,?,i,-3%,-8%
Cc1ccccc1NC(=S)N(C)Cc1cn(C)c2ccccc12,5%,i,18µM*,i,2%,-1%
O=C1C=C(N2CCCCC2)c2ccccc2C1=O,5.8µM*,·,10µM*,12µM*,30µM*,6.5µM*
Nc1ccc(C(=O)N/N=C2\CCCc3c2[nH]c2ccccc32)cc1,2%,i,i,?,13%,15%
Cc1ccc(C(=O)c2cc([N+](=O)[O-])ccc2N2CCN(C)CC2)cc1,7.3µM*,i,3.7µM*,5.2µM*,?,10µM*
COc1cc(-c2c(C#N)c(N)nc3c2c(C)nn3-c2ccc(C)c(C)c2)cc(OC)c1OC,11µM*,i,i,?,6%,?
CC(=O)NCCC(=O)Nc1nc(-c2cccs2)c(-c2cccs2)s1,-3%,i,i,i,1%,1%
Cc1ccc(-c2nnc(NC3CCCCC3)c3ccccc23)cc1S(=O)(=O)N1CCN(C)CC1,-11%,·,23µM*,i,?,-28%
CNC(=S)N/N=C/c1c(C)c(C(=O)c2ccc(F)cc2)n2ccccc12,-10%,?,i,i,-15%,-11%
CCCc1ccc(C(=O)CCC(=O)NNC(=O)c2ccncc2)cc1,14%,i,?,10µM*,9%,9%
CCN(CC(=O)Nc1ccccc1OC)C(=O)CSCC(=O)Nc1ccc(OC)cc1,?,i,?,i,-6%,18µM*
CC(C)C(NS(C)(=O)=O)c1nnc2n1CCN(Cc1ccc(C#CC(C)(C)O)cc1)CC2 (stereo not given),·,i,·,·,·,·
COc1ccc(OC)c(/C=C/c2nc3ccccc3c(=O)n2-c2ccc(F)c(Cl)c2)c1,·,·,i,?,·,·
Cc1ccc(Cn2c(=O)c3ccccc3n3c(SCC(=O)N4CCCCC4C)nnc23)cc1 (stereo not given),-6%,i,8.2µM*,i,-5%,-3%
COc1ccc(-c2cc(N)n(S(=O)(=O)c3c(F)c(F)c(F)c(F)c3F)n2)cc1OC,4µM*,10µM*,9.2µM*,10µM*,7.9µM*,7.1µM*
O=C(N/N=C\c1ccc(Sc2ccccn2)o1)c1cccc(Br)c1,2%,i,23µM*,i,-4%,-11%
Cc1c(C(=O)NCC2COc3ccccc3O2)oc2ccc(S(=O)(=O)N3CCOCC3)cc12 (stereo not given),9%,?,2.3µM*,?,-16%,10%
CCC(C)Nc1nc(N)c([N+](=O)[O-])c(Nc2cc(OC)ccc2OC)n1 (stereo not given),?,?,?,i,?,?
O=C(Cn1nc(CNc2ccc(Cl)cc2)[n+]2c1CCCCC2)c1ccccc1,-14%,i,?,?,-7%,-18%
C=CCn1c(SCC(=O)c2[nH]c(C)c(C(C)=O)c2C)nnc1-c1ccncc1,2%[9.24 µM],i,i,i,-4%,3%
